The supplement of paper PMC12350171
Counter-ions that a name gives are not always drawn. Values without a mark were called inactive.

Experiments:
Details in all cases: 20 µM
[1] = system: Salmonella enterica typhimurium; experiment: growth AUC normalised to DMSO control (fraction of control); higher = less growth inhibition, active = hit call of the paper
Summary of the method: (§1)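 For the AUC endpoint, growth curves were integrated by the trapezoidal rule up to the exponential-to-stationary transition and normalised to DMSO controls on the same plate. The curves came from OD578 readings taken hourly for 24 h, in three biological replicates. Pathogens had been passaged anaerobically twice and inoculated at an OD578 of 0.01 into pre-reduced mGAM plates carrying 20 μM compound and 1% DMSO, sealed with breathable membranes. Medium for Haemophilus parainfluenzae also contained hemin and NAD.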

[2] = system: Shigella flexneri; experiment: as above
Summary of the method: as §1

[3] = system: Vibrio cholerae; experiment: as above
Summary of the method: as §1

[4] = system: Yersinia pseudotuberculosis; experiment: as above
Summary of the method: as §1

[5] = system: P. vulgatus RND KO; experiment: growth AUC normalised to DMSO control (median) (fraction of control); higher = less growth inhibition, active = hit call of the paper
Summary of the method: (§2)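 Anaerobic growth was tracked hourly at OD578 for 24 h in 96-well plates of mGAM seeded at OD578 0.01 with each approved-drug library compound at 20 μM and 1% DMSO. Strains had first been passaged twice overnight without oxygen. Three biological replicates were run. The reported median is the area under the curve, calculated by the trapezoidal rule on curves truncated at entry into stationary phase and normalised to vehicle wells on the same plate.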

[6] = system: P. vulgatus WT; experiment: as above
Summary of the method: as §2

[7] = system: S. enterica typhimurium WT; experiment: as above
Summary of the method: as §2

[8] = system: S. enterica typhimurium tolC KO; experiment: as above
Summary of the method: as §2
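For growth AUC normalised to DMSO control (median) in this document: active when median AUC fell below 0.1.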

SMILES	growth AUC normalised to DMSO control [1]	growth AUC normalised to DMSO control [2]	growth AUC normalised to DMSO control [3]	growth AUC normalised to DMSO control [4]	growth AUC normalised to DMSO control [5]	growth AUC normalised to DMSO control [6]	growth AUC normalised to DMSO control [7]	growth AUC normalised to DMSO control [8]
OC(Cn1cncn1)(Cn1cncn1)c1ccc(F)cc1F [Fluconazole]	1.01	1.03	1.04	1.01	1.01	1.06	1.01	1
NNC(=O)c1ccncc1 [Isoniazid]	1.02	1.04	1.05	0.942	1.04	1.07	1.01	0.989
CC(C)(C)c1ccc(C(O)CCCN2CCC(C(O)(c3ccccc3)c3ccccc3)CC2)cc1 (stereo not given) [Terfenadine]	1.01	0.999	0.982	1.03	0.907	0.892	1.01	0.88
C[C@@H]1C[C@H]2[C@@H]3C[C@H](F)C4=CC(=O)C=C[C@]4(C)[C@@]3(F)[C@@H](O)C[C@]2(C)[C@@]1(O)C(=O)CO [Flumethasone]	0.995	0.994	0.997	0.993	1.01	1.02	0.997	1.01
C1N2CN3CN1CN(C2)C3 [Methenamine]	1.02	1.02	1.05	1.03	1	1.03	1	0.991
C=C1c2c(Cl)ccc(O)c2C(O)=C2C(=O)[C@]3(O)C(O)=C(C(N)=O)C(=O)[C@@H](N(C)C)[C@@H]3[C@@H](O)[C@H]12.O=C(O)c1cc(S(=O)(=O)O)ccc1O [Meclocycline sulfosalicylate]	0.00503 (active)	0.015 (active)	0.0396 (active)	0.0398 (active)	0.0142 (active)	0.022 (active)	0.0103 (active)	0.00967 (active)
CN1[C@@H]2CC[C@H]1C[C@@H](OC(=O)c1c[nH]c3ccccc13)C2 [Tropisetron hydrochloride]	1.01	0.997	1.01	1	1.01	1.02	1.01	1
Nc1c(Br)cc(Br)cc1CN[C@H]1CC[C@H](O)CC1 [Ambroxol hydrochloride]	0.979	0.987	0.963	1	0.955	0.961	0.982	0.991
COc1cc(Cc2cnc(N)nc2N)cc(OC)c1OC [Trimethoprim]	0.197 (active)	0.0632 (active)	0.0115 (active)	0.157 (active)	0.45	0.259	0.147	0.132
CC1CCc2c(N3CCC(O)CC3)c(F)cc3c(=O)c(C(=O)O)cn1c23 (stereo not given) [Nadifloxacin]	0.00794 (active)	0.0399 (active)	0.0237 (active)	0.0176 (active)	0.0102 (active)	0.00997 (active)	0.0247 (active)	0.00372 (active)
OCC(O)CN1CCN(c2ccccc2)CC1 (stereo not given) [Dropropizine]	1.02	1.06	1.04	1.01	1.05	1.06	0.991	0.981
Nc1ccc(S(=O)(=O)Nc2ncccn2)cc1 [Sulfadiazine]	0.989	0.974	1	0.987	0.996	0.995	0.986	1
CCN(CC)CCCC(C)Nc1c2ccc(Cl)cc2nc2ccc(OC)cc12 (stereo not given) [Quinacrine dihydrochloride hydrate]	0.957	0.933	1.04	0.996	1.01	0.986	0.99	0.978
CC(C)NCC(O)c1ccc2ccccc2c1 (stereo not given) [Pronethalol hydrochloride]	0.991	1	0.999	0.982	1	1.01	0.994	0.989
O=C(O)Cc1ccccc1Nc1c(Cl)cccc1Cl [Diclofenac sodium]	0.975	0.957	0.973	0.982	0.95	0.964	1	0.997
